From PubChem BioAssay (NCATS)
Records with an inconclusive call do not appear. Unmarked numbers belong to inactive results. The source made the active and inactive calls. The call rests on the fitted dose curve; in most records, active means well fitted inhibition curve with a large enough effect; inconclusive means small, poorly fitted or top-dose-only effect, or effect the other way; inactive means flat fitted curve, though single readings scatter.

Target: ATP-dependent 6-phosphofructokinase (Trypanosoma brucei brucei) (UniProt O15648)
Experiment: qHTS Assay to Find Inhibitors of T. brucei phosphofructokinase: hit validation (AID 492961);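 on activity change, negative = inhibition: luminescence reports ADP formed as PFK phosphorylates fructose-6-phosphate with ATP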
Conditions: T. brucei PFK, ADP-Glo luminescence; series mostly up to 51.4 µM; activity change, negative = inhibition: at the top concentration
How it was run: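 Measures ADP output of PFK (1.25 nM) at 0.1 mM ATP, 0.5 mM F6P, pH 8.0 TEA buffer with 5 mM MgCl2. No-enzyme wells define full inhibition; uninhibited enzyme wells define zero.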
On the % scale 0 is the no-effect control and ±100 the full control effect; potency means the concentration at half of the fitted maximal effect.

ATP-dependent 6-phosphofructokinase (Trypanosoma brucei brucei), sequence (O15648 whole entry, looked up): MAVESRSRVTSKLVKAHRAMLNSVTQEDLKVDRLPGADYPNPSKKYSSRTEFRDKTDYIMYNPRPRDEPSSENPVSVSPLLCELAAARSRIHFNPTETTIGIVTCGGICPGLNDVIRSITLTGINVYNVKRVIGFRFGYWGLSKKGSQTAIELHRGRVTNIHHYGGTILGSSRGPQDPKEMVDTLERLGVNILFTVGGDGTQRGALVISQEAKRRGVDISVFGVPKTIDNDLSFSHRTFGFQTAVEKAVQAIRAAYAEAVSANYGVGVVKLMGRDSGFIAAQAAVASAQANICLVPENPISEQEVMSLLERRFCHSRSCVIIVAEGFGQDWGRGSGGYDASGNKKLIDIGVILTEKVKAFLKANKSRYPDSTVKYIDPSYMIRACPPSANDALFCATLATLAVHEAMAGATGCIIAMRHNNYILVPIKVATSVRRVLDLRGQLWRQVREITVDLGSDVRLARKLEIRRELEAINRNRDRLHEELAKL

SMILES | activity change, negative = inhibition | Potency
Clc1ccc(C2(Cn3cncn3)OCCO2)c(Cl)c1 | -4.84% | –
ClC(Cl)(Cl)Cl | 1.38% | –
O=C1CCO1 | 13.1% | –
CNC1(c2ccccc2Cl)CCCCC1=O (centres undefined) | – | inactive
CC(N)Cc1ccc(O)cc1 (centres undefined) | 4.65% | –
COC1=CC=C2[C@H]3Cc4ccc(OC)c5c4[C@@]2(CCN3C)[C@H]1O5 | 2.22% [at 24.3 µM] | –
CCC(C)(S(=O)(=O)CC)S(=O)(=O)CC | -3.64% | –
CCC1C(C)=NN=C(c2ccc(OC)c(OC)c2)c2cc(OC)c(OC)cc21 (centres undefined) | 2.64% | –
COCC(C)N(C(=O)CCl)c1c(C)csc1C (centres undefined) | 4.07% | –
FC(F)OC(F)(F)C(F)Cl (centres undefined) | 5.78% | –
O=C(NCNC(=O)NC1C(=O)NC(=O)N1CO)NC1C(=O)NC(=O)N1CO (centres undefined) | -7.7% | –
C=CCN=C=S | 1.02% | –
CC(=O)OC1CN2CCC1CC2 (centres undefined) | 0% | –
C#CC(C)(O)CC (centres undefined) | -4.22% | –
O=c1[nH]c(=O)n(Cl)c(=O)n1Cl | 3.51% | –
C[CH2][Hg][S]c1ccccc1C(=O)O | – | 14.1 µM (active)
CCCC(C)C1(CC)C(=O)NC(=O)NC1=O (centres undefined) | 9.7% | –
O=c1[nH]cc(N(CCCl)CCCl)c(=O)[nH]1 | -8.37% | –
COc1ccc2c3c1O[C@H]1C(=O)CC[C@H]4[C@@H](C2)N(C)CC[C@]314 | -8.88% | –
CC(C)(C)c1cc(O)ccc1O | -17.4% | –

SMILES | activity change, negative = inhibition | Potency
O[C@H]1[C@H]2[C@H](O)CCCN2C[C@H]1O | -2.98% | –
CCCCCCCCCC(=O)O[C@H]1CC[C@H]2[C@@H]3CCC4=CC(=O)CC[C@]4(C)[C@H]3CC[C@]12C | 9.44% | –
CCC1(C)CC(=O)NC(=O)C1 | 6.6% [at 24.3 µM] | –
C[C@H]1CC[C@@H]2[C@@H](C)[C@H]3[C@H](C[C@H]4[C@@H]5CC=C6CC(O[C@@H]7O[C@H](CO)[C@H](O)[C@H](O[C@@H]8O[C@H](CO)[C@@H](O)[C@H](O)[C@H]8O)[C@H]7O[C@H]7O[C@@H](C)[C@H](O)[C@@H](O)[C@H]7O)CC[C@]6(C)[C@H]5CC[C@]34C)N2C1 (some centres undefined) | 5.38% | –
CC(C)Nc1ccc(Nc2ccccc2)cc1 | -18.4% | –
C=CCN1CC[C@]23c4c5ccc(O)c4O[C@H]2[C@@H](O)C=C[C@H]3[C@H]1C5 | -0.88% | –
O=C(OCCN1CCCCC1)C(O)(c1ccccc1)c1ccccc1 | -0.184% | –
O=C/C=C/c1ccccc1 | -4.33% | –
O=[N+]([O-])c1ccc(F)c([N+](=O)[O-])c1 | -10.7% | –
O=S(=O)(O)c1cc(O)ccc1O | 18.2% [at 24.3 µM] | –
CCC1(c2ccccc2)C(=O)NC(=O)N(C(=O)c2ccccc2)C1=O (centres undefined) | 0% | –
c1csc(C2(N3CCCCC3)CCCCC2)c1 | -8.28% | –
O=[N+]([O-])c1cc(I)c(O)c(I)c1 | -24.3% | –
c1cc2c(c(NC3=NCCN3)c1)CCCC2 | -5.49% | –
CNC(C)C(O)c1ccc(O)cc1 (centres undefined) | 14.3% | –
Oc1cccc[c]1[Hg][Cl] | – | 5.62 µM (active)
O=C(NC(=O)c1c(F)cccc1F)Nc1ccc(Cl)c(Oc2ncc(C(F)(F)F)cc2Cl)c1 | -3.06% | –
OC(c1ccccc1)(c1ccccc1)C1CN2CCC1CC2 (centres undefined) | 0% | –
CCCC(=O)OC(C(Cl)(Cl)Cl)P(=O)(OC)OC (centres undefined) | 1.58% | –
